# Bioassay records from PubChem BioAssay.
# An excerpt weighted towards active compounds, which were near 2.5% of everything screened.
# AF4-AF9 inh: inhibitors of AF4 peptide binding to AF9, primary screen, biochemical, AlphaScreen, biotin-AF4 peptide, FLAG-AF9, single point; Protein AF-9 (Homo sapiens), P42568; inhibition, % at 10 µM; hit rate 0.47% among 350,000; AID 651704, 2012;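 active means every replicate reaching a set inhibition limit, whatever the replicate mean, cut at about 25% in these data; inconclusive means mean inhibition reaches that limit but some replicates miss it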
# RAD52 inh: RAD52 DNA annealing inhibitors, primary screen, biochemical, FRET, single point, set 2; hit rate 0.46% among 360,000; DNA repair protein RAD52 homolog (Homo sapiens), P43351; AID 651710, 2012; inhibition, % at 18.7 µM; recombinant RAD52 DNA annealing, FRET fluorescence;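 active means every replicate showing at least 50% inhibition; inconclusive means mean inhibition at least 50% but not in every replicate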
# NSD2 HMT inh: NSD2 histone methyltransferase inhibitors, primary screen, biochemical, AlphaScreen, single concentration, set 2; AID 743445, 2014; NSD2 peptide methylation, 120 min; inhibition, % at 12.5 µM; Histone-lysine N-methyltransferase NSD2 (Homo sapiens), O96028; hit rate 0.54% among 310,000; in the data active means inhibition above about 50%
# CASP6 VEID inh: human caspase-6 inhibitors, primary screen, biochemical, VEID-R110 fluorescence, single point, set 2 | hit rate 0.53% among 350,000 | purified caspase-6, Z-VEID-R110 cleavage fluorescence | P55212 | inhibition, % at 12.5 µM;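 active means mean inhibition across replicates at least about 35%, with every replicate also reaching that limit, limit read from the data; inconclusive means only one of the two criteria met; inactive means neither criterion met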
# Target sequence (P55212 24-179 limits assumed): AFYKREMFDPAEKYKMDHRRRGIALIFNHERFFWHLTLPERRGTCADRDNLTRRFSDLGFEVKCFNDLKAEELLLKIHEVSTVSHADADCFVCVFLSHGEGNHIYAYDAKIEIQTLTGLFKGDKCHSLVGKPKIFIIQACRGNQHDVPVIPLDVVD
# Target sequence (P55212 194-293 limits assumed): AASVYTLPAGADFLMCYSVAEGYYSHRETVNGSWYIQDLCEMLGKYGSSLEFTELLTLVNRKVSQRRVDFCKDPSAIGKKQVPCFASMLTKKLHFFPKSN
# rRNA inh HTS: reduced GFP signal of wild-type E. coli, primary screen, bacterial rRNA inhibitor project, GFP/RFP fluorescence, OD600, single point. E. coli WT GFP vs humanized-ribosome RFP mutants, 24 h; hits give low values; DMSO median 0, no signal -100. GFP signal change (wild-type ribosome), % (test concentration not listed). hit rate 1.6% among 350,000. AID 720706, 2013;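 active means significant combined selectivity score with lowered wild-type GFP, culture density cut under 30%, mutant RFP and density less affected; inactive means any of these conditions unmet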
# Hits are given with their value; - = inactive; ? = inconclusive; . = not tested or not shown; ! = not active in a repeat.
SMILES,AF4-AF9 inh,RAD52 inh,NSD2 HMT inh,CASP6 VEID inh,rRNA inh HTS
CCC(=O)NC(=S)Nc1ccc(NC(=O)c2ccccc2[N+](=O)[O-])cc1,-,-,-,-,-22
Cc1ccccc1C(=O)Nc1ccc(N2CCCC2)cc1,-,-,-,-,-
C[C@@H]1C/C=C\C[C@H](c2ccc3c(c2)OCO3)NC(=O)[C@@H](c2ccccc2)CC(=O)N1,.,.,.,.,-
C[C@H](CO)N1C[C@H](C)[C@@H](CN(C)C(=O)C2CCCCC2)OCCCC[C@H](C)Oc2ccc(NC(=O)Nc3ccc4c(c3)OCO4)cc2C1=O,-,-,.,-,-
CN1c2ccccc2-c2nc3ccccc3n2C1c1ccncc1 (centres undefined),.,-,-,-,-23
Cc1cc(-c2nn(-c3ccccc3F)cc2CNCCc2cnc[nH]2)c(C)s1,29,-,-,-,-
Cc1[nH]c2ccccc2c1/C=C(\C#N)C(=O)NCC1CCCO1 (centres undefined),-,-,-,-,-23
COc1cc(OC)cc(C(=O)N[C@H](C(=O)OCC(=O)Nc2ccc(C)cc2C)C(C)C)c1,-,-,-,-,-
O=C(Nc1cccc(Cl)c1)c1ccc(NCCCN2CCOCC2)c([N+](=O)[O-])c1,.,.,-,.,.
CN(C)CCN(C(=O)c1cccc(Cl)c1)c1nc2c(Cl)cccc2s1,.,.,-,.,.
O=c1[nH]c(=S)[nH]c2c1C(c1ccc(Br)cc1)c1c([nH]c(=S)[nH]c1=O)O2,-,-,.,96,-
CCCc1nnc(NC(=S)Nc2ccccc2)s1,-,-,-,-,-
c1ccc(OCCSc2nnc3sc4ccccc4n23)cc1,-,-,-,-,-41.0
Cc1ccc(-c2c[n+](CC(=O)Nc3ccc(C)cc3C)c3n2CCC3)cc1,-,-,-,-,-33.1
O/N=C/c1ccc2cccc(OCc3ccccc3)c2n1,-,-,-,-,-28.6
COCC(=O)N1CC(=O)N2[C@H](C1)[C@@H](c1ccc(-c3ccccc3C)cc1)[C@@H]2CO,-,-,.,-,-
CN(C)CC(=O)Nc1ccc2c(c1)[C@H]1C[C@H](CC(=O)N(C)C)O[C@@H](CO)[C@H]1O2,.,.,.,.,-
Cc1c(Cc2ccccc2)c(=O)oc2cc(OCC(=O)NC(Cc3ccc(Cl)cc3)C(=O)O)ccc12 (centres undefined),-,-,.,-,-26.8
CCn1c2ccccc2c2cc(CN3CCN(S(C)(=O)=O)CC3)ccc21,.,.,-,.,.
COc1ccccc1CN1CC[C@H]2[C@H](CO)Nc3ccc(C#Cc4ccccc4)cc3[C@H]21,-,-,.,-,-
CCn1c(-c2ccccc2)csc1=Nc1ccc(O)cc1,49,-,-,-,-
CCC(=O)N1CC2(CN(C(=O)CN3CCOCC3)C2)c2c([nH]c3cc(OC)ccc23)[C@H]1CO,-,-,.,-,-
CCNC(=O)C[C@H]1CC[C@H]2[C@@H](COc3ccc(NC(=O)c4cccc(C#N)c4)cc3C(=O)N2C)O1,.,.,.,.,-
COc1cc(/C=C/C(=O)OCN2C(=O)c3ccccc3C2=O)ccc1OC(F)F,-,-,-,-,-
C[C@H](CO)N1C[C@H](C)[C@@H](CN(C)C(=O)Nc2ccc3c(c2)OCO3)Oc2ccc(NC(=O)Cc3cn(C)c4ccccc34)cc2C1=O,-,-,.,-,-
SMILES,AF4-AF9 inh,RAD52 inh,NSD2 HMT inh,CASP6 VEID inh,rRNA inh HTS
COc1ccccc1NC(=O)N(C)C[C@H]1OCc2ccccc2-c2ccccc2C(=O)N([C@H](C)CO)C[C@@H]1C,.,.,.,.,-
CCOC(=O)C1CCN(Cc2cn[nH]c2-c2ccccc2)CC1,.,.,126,.,.
O=C(NNS(=O)(=O)c1ccccc1)c1cc2cc3ccccc3nc2s1,.,.,-,.,.
COc1ccc(CN2CN(S(=O)(=O)c3cccs3)c3nc4ccccc4nc32)cc1,-,-,-,-,-42
O=C(O)c1ccc(N/N=C/C2=C(N3CCOCC3)C(=C\c3ccccc3)/CC2)cc1,-,-,-,-,-36.0
COc1cc(/C=C2\C(=N)N3N=C(S(C)(=O)=O)SC3=NC2=O)ccc1OC(=O)c1ccco1,-,-,-,41,-
O=C(CC(F)(F)F)N1C[C@H]2[C@@H](c3ccccc31)[C@@H](CO)N2C(=O)C1CCOCC1,-,-,.,-,-
CC(=O)N1c2ccc(S(=O)(=O)N3CCCC(C(=O)NCc4ccccc4Cl)C3)cc2CC1C (centres undefined),-,-,-,-,-
COc1ccc2c3c([nH]c2c1)[C@@H](CO)N(C(=O)NC(C)C)CC31CN(C(=O)NC2CCCC2)C1,.,.,.,.,-
C[C@@H]1CN([C@@H](C)CO)S(=O)(=O)c2ccc(-c3ccccc3)cc2O[C@@H]1CN(C)S(C)(=O)=O,-,-,.,-,-
CO[C@H]1CN(C)C(=O)c2ccc(NS(=O)(=O)c3ccc(C)cc3)cc2OC[C@@H](C)N(C(=O)NC(C)C)C[C@H]1C,.,.,.,.,-
CCCn1c(SCC(=O)Nc2ccccc2N2CCCCC2)nc2c1c(=O)n(C)c(=O)n2C,-,-,.,-,-29
COc1ccc2cc(CN(Cc3cccnc3)Cc3nnnn3Cc3ccccc3)c(=O)[nH]c2c1,-,-,-,-,-27.8
C[C@@H]1CN([C@@H](C)CO)S(=O)(=O)c2ccc(C#CC3CCCC3)cc2O[C@H]1CN(C)C(=O)C1CC1,-,-,.,-,-
CCCN1[C@@H]2c3ccc(-c4ccccc4)c(=O)n3C[C@@H]2[C@@H](CO)[C@@H]1C(=O)N[C@H](C)c1ccccc1,-,-,.,-,-
Cc1ccc(NCC(=O)N/N=C/c2cccc(Br)c2)cc1,-,-,-,-,-23
C[C@@H]1CCCCO[C@@H](CN(C)C(=O)CCC(F)(F)F)[C@@H](C)CN([C@@H](C)CO)C(=O)c2cc(NC(=O)NC3CCCCC3)ccc2O1,-,-,.,-,-
CCCN(C(=O)c1cc(-c2ccco2)nc2ccccc12)c1c(N)n(Cc2ccccc2)c(=O)[nH]c1=O,-,-,-,-,-
Cc1nn2c(NCCN3CCOCC3)c3c(nc2c1-c1ccccc1)CCCC3,.,-,.,-,-34
CN(c1cccc(NC(=O)c2ccc(N(C)S(=O)(=O)c3ccccc3)cc2)c1)S(C)(=O)=O,-,-,-,-,-17.1
C[C@@H]1CN([C@@H](C)CO)C(=O)c2cccc(NC(=O)Nc3ccc4c(c3)OCO4)c2O[C@@H]1CN(C)CC1CC1,25.4,-,.,-,-
CCCCn1c(N)c(N(CCOC)C(=O)c2cc(-c3ccco3)nc3ccccc23)c(=O)[nH]c1=O,-,-,-,61,-
C[C@@H]1CN([C@H](C)CO)C(=O)Cc2cc(NC(=O)C3CCCCC3)ccc2O[C@@H]1CN(C)Cc1ccc(C(=O)O)cc1,-,-,.,-,-
C[C@H]1CCCCO[C@@H](CN(C)Cc2ccc(C(F)(F)F)cc2)[C@@H](C)CN([C@@H](C)CO)C(=O)c2cc(N(C)C)ccc2O1,37,-,.,-,-
O=C(CCc1ccc(O)c(O)c1)NNC(=S)Nc1ccc(Br)cc1Cl,-,-,-,-,-24
CNC[C@H]1Oc2cc(C#Cc3ccc(OC)cc3)ccc2S(=O)(=O)N([C@H](C)CO)C[C@@H]1C,-,56,.,-,-
